Screens deposited in PubChem by several laboratories.
Only some compounds are listed: those with a hit (about 9.6% of all), similar ones and a draw of the others.
Insulin prom up: MIN6 insulin promoter up-regulation | MIN6 insulin promoter-GFP reporter, high-content imaging; stronger effect = higher value | z-score at 5 µM | 190,000 compounds, 0.3% hits;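 active = z-score above 3 at 5 µM with at least 500 cells counted in the well; inconclusive = wells under 500 cells, flagged as cytotoxic or low count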
HCT116 bCat-KO: beta-catenin-lacking colon tumor cell growth suppression; 140,000 compounds, 1.5% hits; viability, % at 10 µM; AID 818; HCT116 beta-catenin knockout viability, CellTiter-Glo, 60 h; stronger effect = lower value;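 active = viability at or under a set limit, the compound median less 4 SD, cut at about 6% in these data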;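 also: 0% = Hyamine 1622 control at 20 µM and 100% = untreated cell control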
INS promoter inh: TRM-6 insulin promoter activity inhibition; TRM-6 cells (human fetal islet line), insulin promoter-eGFP reporter, imaging; reporter expression induced with tamoxifen; inhibition, % at 2 µM; 130,000 compounds, 0.9% hits; AID 1273;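 active = inhibition above the mean plus 3 SD, with well images judged a real hit on visual review, cut at about 60% in these data, passing the limit was not always enough; inconclusive = inhibition over the cutoff but images rejected on review; inactive = inhibition not above the cutoff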
PTEN del growth: growth suppressors of cells with PTEN tumor suppressor deletion; HCT116 PTEN-null viability, CellTiter-Glo, 60 h; stronger effect = lower value; viability, % at 10 µM; 140,000 compounds, 1.2% hits; AID 827;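 active = viability at or below a set limit, 4 SD under the median of all tested compounds, cut at about 3.7% in these data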;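 also: PTEN knockout HCT116 line with beta catenin targeted HCT116 as companion control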
Autophagy mod: modulators of autophagy; MEF GFP-LC3 puncta imaging; test concentration mostly 10 µM; calls only at 10 µM (by protocol); 190,000 compounds, 0.98% hits; AID 463193;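 active = percentage of spot-positive cells more than 3 SD above its plate mean, without a fluorescence outlier flag or 80% toxicity; inconclusive = no clear call, values can overlap the other calls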;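 also: spot-positive cell cutoff set from DMSO-treated cells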
L major viab: reduces viability of Leishmania major promastigotes; resazurin fluorescence viability; inhibition, % at 10 µM; 200,000 compounds, 9% hits; in the data active = inhibition above about 50%;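 also: promastigotes grown with compound for 44 hours at 28 °C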
* hit, by the source's call; i = inactive; ? = inconclusive; . = no result shown; + = active, no number.

SMILES	Insulin prom up	HCT116 bCat-KO	INS promoter inh	PTEN del growth	Autophagy mod	L major viab
O=C(c1ccc(S(=O)(=O)N2CCCC2)cc1)N1CCN(Cc2ccc3c(c2)OCO3)CC1	-0.85	83	-279	85	i	94*
COc1cc2cc(C(c3nnnn3Cc3ccc(F)cc3)N3CCCCCC3)c(=O)[nH]c2cc1OC (stereo unspecified)	-0.46	96	-26	94	i	28
c1ccc2[nH]c(NC3=NCCC3)nc2c1	.	92	?	86	i	30
O=[N+]([O-])c1nn(-c2ccccc2)n(O)c1=NCc1ccc2c(c1)OCO2	-0.15	101	.	93	i	16
Cc1cc(C)n(C(=O)CSc2nc3ccccc3o2)n1	0.08	86	-56	93	i	-8
Cc1ccccc1C(=O)NC1CCN(CC(=O)Nc2ccc3c(c2)OCCO3)CC1	-0.51	.	.	.	i	90*
Nc1c(-c2ccccc2)c(CSc2nc3ccccc3[nH]2)nn1-c1ccc(Cl)cc1	-0.7	62	-41	49	i	97*
COc1cccc(C(=O)NCCOc2cc(C)cc(C)c2)c1	.	94	-26	95	i	3
COc1ccc(OC)c(C2=Nn3c(nnc3-c3ccco3)SC2)c1	0.67	85	.	93	i	29
CC1=C(CC(=O)c2ccc(Cl)cc2)C(=O)c2ccccc2C1=O	.	3.7*	14	1.9*	i	2
c1ccc(Nc2nc(-c3cccs3)cs2)nc1	.	50	33	52	i	8
C/C(=N\NC(=O)c1ccc(O)cc1)c1ccc2c(c1)Nc1ccccc1S2	-0.84	30	.	36	i	75*
COc1ccc(C2CC(c3cccs3)=NN2C(=S)Nc2ccccc2)cc1OC (stereo unspecified)	0.2	85	.	76	i	71*
CS(=O)(=O)N1CCN(C2CCN(Cc3ccccc3)CC2)CC1	-1	92	3	108	i	77*
COc1ccccc1NC(=O)c1cc2ccccc2o/c1=N\O	0.87	4.5*	.	2.7*	.	.
CCOCCCNC(=S)N1CCN(CC)CC1	0.12	.	-65	.	i	-1
CCCCN(C)C(=O)C1CCN(Cc2ccc(OCc3ccccc3)cc2)CC1	-0.82	44	21	61	i	61*
CN(C(=O)Nc1ccccc1)C1CCS(=O)(=O)C1 (stereo unspecified)	0.14	91	-337	100	i	-2
N#Cc1c(N)nc2c(c1N)CC(CCl)O2 (stereo unspecified)	1	105	46	92	i	57*
O=C(/C=C/c1cccs1)N1CCN(c2ccc(O)cc2)CC1	0.45	.	43	.	i	76*
O=C(c1ccco1)N1N=C(c2cccs2)CC1c1ccco1 (stereo unspecified)	-0.82	.	.	.	i	8
CCCCOC(=O)Nc1ccc(S(=O)(=O)Nn2cnnc2)cc1	2.4	106	0	93	i	0
CN(C)CCNc1nc2sc3c(c2c(=O)n1-c1ccc(F)cc1)CCCCC3	-0.34	.	.	.	.	.
CC(=O)/C=C1/C(=O)Nc2ccccc21	0	.	44	.	i	94*
Cc1cc(C(=O)CSc2nc(N)cc(N)n2)c(C)n1-c1cccc(F)c1	0.01	90	38	74	i	77*
SMILES	Insulin prom up	HCT116 bCat-KO	INS promoter inh	PTEN del growth	Autophagy mod	L major viab
COc1cc(CN2CC(=O)N(c3ccc(C)c(C)c3)C2=S)cc(OC)c1OC	-0.09	84	14	78	i	94*
O=C1c2ccccc2C(=O)c2c1ccc(C(=O)N1CCCCC1)c2NCCO	-0.3	55	-43	54	i	3
OCCC1CN(Cc2nc(-c3ccccc3)cs2)CCN1Cc1ccc(F)cc1 (stereo unspecified)	-0.47	.	.	.	i	79*
N#Cc1cnn(-c2nc3sc4c(c3c(=O)[nH]2)CCCC4)c1N	-0.29	21	0	17	i	94*
COc1ccc(NC(=O)c2cccc(S(=O)(=O)N(C)c3ccccc3)c2)cn1	.	75	-54	73	i	72*
Cc1oc(-c2ccc(Cl)cc2)nc1CN1CCCC(C(=O)NCc2ccco2)C1 (stereo unspecified)	-0.28	42	.	68	i	6
